Source: PubChem BioAssay
Calls of active or inactive are those of the source.

Assays:
[1] = binders of probe aFSTL3 on microarray, primary screen, stem cell growth factor project, biochemical, small-molecule microarray, fluorescence 635/667 (AID 1064); details: higher = more signal;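 note: measures binding of the biotinylated anti-FSTL3 antibody to printed compounds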
[2] = binders from COS7 lysate, DM2A8 probe, primary screen, torsin A project, cell lysate, small-molecule microarray, fluorescence 635/667 (AID 1065); details: higher = more signal, COS7 lysate expressing mutant human TOR1A
[3] = binders of probe aFGF2 on microarray, primary screen, stem cell growth factor project, biochemical, small-molecule microarray, fluorescence 635/667 (AID 1067); details: higher = more signal;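 note: measures binding of biotinylated aFGF2 protein to printed compounds on slides; z-score merges feature fluorescence and signal-to-noise across triplicate slides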
[4] = binders of probe aFGF10 on microarray, primary screen, stem cell growth factor project, biochemical, small-molecule microarray, fluorescence 635/667 (AID 1071); details: higher = more signal;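 note: score merges 667 nm spot intensity and signal to noise from triplicate slides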
[5] = target: Neurogenic locus notch homolog protein 2 (Homo sapiens) (UniProt Q04721); assay: Notch2 binders on small-molecule microarrays, primary screen, biochemical, small-molecule microarray, 635 nm fluorescence, stem cell growth factors (AID 1073); details: Notch2 binding, higher = more signal
[6] = target: Pro-neuregulin-1, membrane-bound isoform (Homo sapiens) (UniProt Q02297); assay: NRG1 binders on small-molecule microarrays, primary screen, psychiatric disease protein project, biochemical, small-molecule microarray, fluorescence 635/667 (AID 1075); details: NRG1 binding, 635 nm fluorescence, higher = more signal;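 note: score combines 667 nm spot fluorescence with signal to noise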
[7] = system: Neuregulin-1 EGF-like domain; assay: binders of neuregulin-1 EGF-like domain, primary screen, biochemical, small-molecule microarray, 635 nm fluorescence (AID 1081); details: small-molecule microarray binding, higher = more signal;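 note: binding of the protein to compounds printed on small-molecule microarray slides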
[8] = FRG1 promoter luciferase signal modulators, primary screen, FRG1 inhibition for FSHD, cell-based, C2C12 myotubes, firefly/Renilla luciferase, luminescence (AID 1084); details: higher = more signal, called active from +8 up or from −8 down
[9] = binders of probe aFST on microarray, primary screen, stem cell growth factor project, biochemical, small-molecule microarray, fluorescence 635/667 (AID 1086); details: higher = more signal;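 note: score merges 667 nm fluorescence with signal-to-noise of each printed compound spot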
[10] = binders of probe aHhip on microarray, primary screen, stem cell growth factor project, biochemical, small-molecule microarray, fluorescence 635/667 (AID 1087); details: higher = more signal;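 note: score merges spot fluorescence at 667nm with spot signal to noise ratio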
[11] = system: PRMT1 (protein arginine N-methyltransferase 1); assay: PRMT1 binders on small-molecule microarrays, primary screen, biochemical, small-molecule microarray, 635 nm fluorescence (AID 1088); details: small-molecule microarray binding, higher = more signal;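 note: binding of Prmt1 protein to compounds spotted on small-molecule microarray slides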
[12] = yeast growth modulation, basal conditions, primary screen, YJM789 clinical isolate, OD600, 24 h (AID 1089);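 note: growth of clinical yeast isolate S. cerevisiae YJM 789 seeded 1000 cells per well; test concentration not given here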; details: S. cerevisiae YJM789 growth, higher = more signal, called active from +8 up or from −8 down
[13] = fission yeast growth modulation, primary screen, strain 972, OD600, 24 h, no modulator (AID 1090);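 note: basal condition with compound alone and no growth modifier present; test concentration not given here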; details: S. pombe 972 growth, higher = more signal, called active from +8 up or from −8 down
[14] = S. cerevisiae growth modulation with rapamycin, primary screen, strain BY4716, OD600, 96 h (AID 1091); details: higher = more signal, called active from +8 up or from −8 down; note: test concentration not given here
[15] = target: Torsin-1A-interacting protein 2 (Homo sapiens) (UniProt Q8NFQ8); assay: LULL1 binders on small-molecule microarray, primary screen, cell lysate, human LULL1 lysate, 635/667 nm fluorescence (AID 1092); details: hLULL1 lysate binding, 635 nm fluorescence, higher = more signal;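 note: probe is lysate of COS7 cells overexpressing human LULL1; score merges per-feature 667 nm fluorescence with signal-to-noise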
[16] = E. coli growth modulation, two-sided OD650, primary screen, E. coli filamentation project, strain DRC41, 24 h (AID 1093); details: OD650, 24 h, higher = more signal, called active from +8 up or from −8 down;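 note: MC1000 strain lacking acrAB efflux and sulA so SOS filamentation is blocked; test concentration not given here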
[17] = small-molecule microarray binders of probe aLefty2, primary screen, biochemical, biotinylated probe, 635/667 nm fluorescence (AID 1094); details: higher = more signal;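 note: score merges spot fluorescence near 667 nm with spot signal-to-noise ratio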
[18] = system: Noggin (protein binding on small-molecule microarray); assay: Noggin binders on small-molecule microarray, primary screen, biochemical, 635/667 nm fluorescence (AID 1095); details: 635 nm fluorescence, higher = more signal;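 note: score merges 667 nm feature fluorescence with signal to noise over triplicate slides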
[19] = target: Neurogenic locus notch homolog protein 3 (Homo sapiens) (UniProt Q9UM47); assay: NOTCH3 binders on small-molecule microarray, primary screen, biochemical, 635/667 nm fluorescence (AID 1096); details: NOTCH3 binding, 635 nm fluorescence, higher = more signal
[20] = small-molecule microarray binders of probe aEGFR, primary screen, biochemical, biotinylated probe, 635/667 nm fluorescence (AID 1097); details: higher = more signal;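 note: probe is a biotinylated anti-EGFR antibody binding compounds printed on slides; score combines fluorescence near 667 nm and signal to noise of each spot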

Sequence of Torsin-1A-interacting protein 2 (Homo sapiens) (Q8NFQ8 whole entry, looked up): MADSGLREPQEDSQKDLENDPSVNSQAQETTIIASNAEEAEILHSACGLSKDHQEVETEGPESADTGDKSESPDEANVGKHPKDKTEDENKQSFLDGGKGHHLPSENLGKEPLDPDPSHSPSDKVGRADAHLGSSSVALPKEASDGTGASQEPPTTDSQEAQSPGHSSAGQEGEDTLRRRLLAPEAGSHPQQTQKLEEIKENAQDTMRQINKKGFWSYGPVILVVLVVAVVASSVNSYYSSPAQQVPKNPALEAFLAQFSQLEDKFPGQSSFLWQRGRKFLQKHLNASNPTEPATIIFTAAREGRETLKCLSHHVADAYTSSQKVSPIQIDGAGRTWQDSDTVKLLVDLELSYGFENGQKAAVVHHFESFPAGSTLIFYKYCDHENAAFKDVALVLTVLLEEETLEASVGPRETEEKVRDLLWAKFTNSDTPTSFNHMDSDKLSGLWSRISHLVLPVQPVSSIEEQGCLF
Sequence of Neurogenic locus notch homolog protein 2 (Homo sapiens) (Q04721 whole entry, looked up, canonical isoform): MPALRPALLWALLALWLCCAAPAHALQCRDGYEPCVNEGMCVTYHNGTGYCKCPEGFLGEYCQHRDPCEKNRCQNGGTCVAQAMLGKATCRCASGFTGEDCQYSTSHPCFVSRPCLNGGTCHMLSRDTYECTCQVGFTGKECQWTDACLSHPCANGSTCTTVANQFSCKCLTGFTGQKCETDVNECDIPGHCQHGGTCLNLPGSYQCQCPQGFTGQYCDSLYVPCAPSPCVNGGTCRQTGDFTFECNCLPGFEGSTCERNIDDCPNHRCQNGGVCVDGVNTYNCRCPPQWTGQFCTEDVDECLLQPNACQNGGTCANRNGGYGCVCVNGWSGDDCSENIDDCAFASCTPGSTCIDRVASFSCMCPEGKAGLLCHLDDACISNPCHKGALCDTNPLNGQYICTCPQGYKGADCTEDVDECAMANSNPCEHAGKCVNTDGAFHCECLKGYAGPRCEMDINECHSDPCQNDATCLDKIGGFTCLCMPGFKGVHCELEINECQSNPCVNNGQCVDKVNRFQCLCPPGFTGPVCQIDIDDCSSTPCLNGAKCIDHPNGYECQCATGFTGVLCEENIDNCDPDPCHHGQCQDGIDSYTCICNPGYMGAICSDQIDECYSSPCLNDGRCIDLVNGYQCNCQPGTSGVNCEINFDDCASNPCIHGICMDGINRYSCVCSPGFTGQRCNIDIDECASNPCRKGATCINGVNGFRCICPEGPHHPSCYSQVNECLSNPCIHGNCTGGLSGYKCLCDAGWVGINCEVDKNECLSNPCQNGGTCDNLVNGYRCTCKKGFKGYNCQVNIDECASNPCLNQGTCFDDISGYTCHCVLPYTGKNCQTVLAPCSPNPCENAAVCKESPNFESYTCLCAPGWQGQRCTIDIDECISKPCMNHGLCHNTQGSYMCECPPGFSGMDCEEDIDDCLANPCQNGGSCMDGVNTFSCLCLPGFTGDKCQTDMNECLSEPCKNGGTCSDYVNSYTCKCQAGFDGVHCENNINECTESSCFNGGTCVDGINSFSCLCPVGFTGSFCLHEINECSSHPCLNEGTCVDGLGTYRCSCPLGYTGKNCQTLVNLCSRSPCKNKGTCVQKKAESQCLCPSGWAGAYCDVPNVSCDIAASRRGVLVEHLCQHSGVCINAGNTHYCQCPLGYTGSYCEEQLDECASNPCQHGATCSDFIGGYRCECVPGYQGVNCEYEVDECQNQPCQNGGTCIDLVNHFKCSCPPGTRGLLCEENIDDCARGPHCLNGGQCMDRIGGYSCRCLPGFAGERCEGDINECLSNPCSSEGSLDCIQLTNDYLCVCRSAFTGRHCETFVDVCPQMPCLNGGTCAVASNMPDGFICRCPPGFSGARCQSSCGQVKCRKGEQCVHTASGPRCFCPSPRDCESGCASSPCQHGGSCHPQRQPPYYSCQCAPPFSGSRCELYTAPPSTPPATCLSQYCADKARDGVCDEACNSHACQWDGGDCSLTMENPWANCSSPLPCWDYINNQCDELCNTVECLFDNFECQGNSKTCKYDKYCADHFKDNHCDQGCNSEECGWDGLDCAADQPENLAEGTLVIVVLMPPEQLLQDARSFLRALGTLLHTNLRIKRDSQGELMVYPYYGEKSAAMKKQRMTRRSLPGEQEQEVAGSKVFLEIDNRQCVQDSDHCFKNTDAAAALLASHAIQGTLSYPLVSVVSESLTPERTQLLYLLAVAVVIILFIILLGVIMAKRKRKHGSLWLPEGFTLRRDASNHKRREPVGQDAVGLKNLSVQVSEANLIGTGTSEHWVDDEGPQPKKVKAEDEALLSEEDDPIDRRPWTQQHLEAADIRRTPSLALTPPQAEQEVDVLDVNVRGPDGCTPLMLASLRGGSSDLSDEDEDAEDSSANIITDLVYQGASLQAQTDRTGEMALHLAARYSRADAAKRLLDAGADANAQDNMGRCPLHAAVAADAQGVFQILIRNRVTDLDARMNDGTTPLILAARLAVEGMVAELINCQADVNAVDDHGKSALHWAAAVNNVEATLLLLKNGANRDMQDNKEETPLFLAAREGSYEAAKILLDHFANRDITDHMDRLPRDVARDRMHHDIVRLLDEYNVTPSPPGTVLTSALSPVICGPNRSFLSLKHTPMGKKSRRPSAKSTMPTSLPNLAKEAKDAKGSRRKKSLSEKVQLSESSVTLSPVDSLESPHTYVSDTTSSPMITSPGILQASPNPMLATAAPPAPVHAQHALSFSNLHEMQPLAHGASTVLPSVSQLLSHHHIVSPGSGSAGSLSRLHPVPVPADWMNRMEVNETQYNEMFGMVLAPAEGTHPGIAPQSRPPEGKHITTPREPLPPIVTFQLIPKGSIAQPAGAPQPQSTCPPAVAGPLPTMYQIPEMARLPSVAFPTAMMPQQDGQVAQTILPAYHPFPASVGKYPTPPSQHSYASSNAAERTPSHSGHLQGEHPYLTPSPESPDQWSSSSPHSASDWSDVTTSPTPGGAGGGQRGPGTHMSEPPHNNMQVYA
Sequence of Pro-neuregulin-1, membrane-bound isoform (Homo sapiens) (Q02297 whole entry, looked up, the tested form may be a part, canonical isoform): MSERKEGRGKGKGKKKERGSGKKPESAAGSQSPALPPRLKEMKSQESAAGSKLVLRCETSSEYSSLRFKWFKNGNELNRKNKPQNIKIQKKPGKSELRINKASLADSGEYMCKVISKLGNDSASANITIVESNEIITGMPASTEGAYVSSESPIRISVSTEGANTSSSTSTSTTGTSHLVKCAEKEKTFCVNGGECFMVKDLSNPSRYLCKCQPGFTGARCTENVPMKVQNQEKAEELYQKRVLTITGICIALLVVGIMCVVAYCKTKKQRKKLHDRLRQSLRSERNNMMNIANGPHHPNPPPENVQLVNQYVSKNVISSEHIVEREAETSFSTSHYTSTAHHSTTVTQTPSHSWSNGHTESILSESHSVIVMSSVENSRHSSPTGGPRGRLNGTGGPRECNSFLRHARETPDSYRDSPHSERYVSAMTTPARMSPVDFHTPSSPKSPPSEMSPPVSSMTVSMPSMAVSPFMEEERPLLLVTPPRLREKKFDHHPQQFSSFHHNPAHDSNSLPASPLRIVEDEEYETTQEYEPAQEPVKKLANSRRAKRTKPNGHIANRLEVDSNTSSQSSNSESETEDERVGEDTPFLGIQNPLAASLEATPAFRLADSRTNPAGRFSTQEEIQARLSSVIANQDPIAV

Structure (SMILES)	composite z-score [1]	composite z-score [2]	composite z-score [3]	composite z-score [4]	composite z-score [5]	composite z-score [6]	composite z-score [7]	z-score [8]	composite z-score [9]	composite z-score [10]	composite z-score [11]	z-score [12]	z-score [13]	z-score [14]	composite z-score [15]	z-score [16]	composite z-score [17]	composite z-score [18]	composite z-score [19]	composite z-score [20]
C[N+](C)(C)CCCCCCNC(=O)[C@H]1C[C@H]2C(=O)N3CCC[C@H]3C(=O)N2[C@H]1c1ccc(O)cc1	0.159	1.01	-0.116	-0.0314	-0.967	1.96	1.37	3.58 (inactive)	-0.106	-0.0618	1.54	-0.842 (inactive)	-0.153 (inactive)	-0.185 (inactive)	2.96	0.89 (inactive)	0.0087	0.785	0.6	-0.36
CCOC(=O)[C@H]1C[C@H]2O[C@@]23C[C@H]1C(=O)N1CCCC1[C@@H]3O[Si](C)(C)C(C)(C)C (stereo not given in full)	-0.328	-0.537	-0.104	-0.101	-0.547	-0.333	-0.76	-0.184 (inactive)	0.0204	0.0274	0.105	-0.938 (inactive)	-3.58 (inactive)	-1.12 (inactive)	-0.0341	-0.788 (inactive)	0.807	0.478	-0.288	-0.149
CCCCC(O)C1C=CC2C(=O)N(C3CCCCC3)C(=O)C2N1Nc1ccc(OC)cc1 (stereo not given)	-0.362	0.139	-0.0056	0.441	1.45	1.29	1.13	0.405 (inactive)	0.583	0.107	1.19	0.595 (inactive)	0.241 (inactive)	1.15 (inactive)	2.77	0.202 (inactive)	0.165	0.5	1.1	-0.0661
O=C1O[C@@H](c2ccccc2)[C@@H](c2ccccc2)N2[C@@H](c3ccc(O)cc3)[C@]3(C(=O)Nc4ccc(C#CC5=CCCCC5)cc43)[C@@H](C(=O)O)[C@H]12	0.638	1.56	-0.0908	0.725	0.798	1.2	1.14	-0.611 (inactive)	0.437	0.0274	1.53	-2.6 (inactive)	-3.2 (inactive)	-2.21 (inactive)	2.86	3.68 (inactive)	0.246	0.878	0.925	-0.0315
COc1ccc([Si](C)(C)[C@@H]2[C@@H](CCn3cc([C@H](O)c4ccccc4)nn3)O[C@]3(C(=O)N(Cc4cccc(N5CCOC5=O)c4)c4ccccc43)[C@H]2C)cc1	0.752	-0.268	-0.152	-0.368	-1.11	0.0895	-0.0072	1.34 (inactive)	-0.64	-0.236	-0.217	1.56 (inactive)	1.45 (inactive)	3.61 (inactive)	0.697	0.894 (inactive)	-0.117	-0.89	-1.29	-0.278
[N-]=[N+]=NCc1ccccc1[C@@H]1OC(c2ccc(OCCCO)cc2)=N[C@]1(Cc1ccccc1)C(=O)N1CCCCC1	0.49	1.1	0.0703	1.05	1.5	1.18	1.12	-1.03 (inactive)	1.49	0.212	1.15	-0.202 (inactive)	-1.09 (inactive)	1.66 (inactive)	2.74	1.47 (inactive)	0.332	1.46	1.07	0.193
COCC(=C=CC[C@@H](O)c1ccc(CO)o1)CCO	-0.403	-0.196	-0.188	0.502	-0.235	0.178	-0.149	-1.71 (inactive)	-0.0032	0.011	0.737	-3.24 (inactive)	-2.34 (inactive)	-2.27 (inactive)	-0.816	1.6 (inactive)	-0.256	1.33	0.735	-0.0943
O=C(O)[C@@]1(Cc2ccccc2)N=C(c2ccc(OCCCO)cc2)O[C@H]1c1ccccc1	0.447	-0.647	-0.0819	0.0083	-0.738	1.91	0.923	-3.29 (inactive)	0.88	-0.126	1.48	0.552 (inactive)	-0.93 (inactive)	0.115 (inactive)	2.42	0.625 (inactive)	-0.126	0.454	0.793	-0.184
O=C1O[C@@H](c2ccccc2)[C@@H](c2ccccc2)N2[C@@H](c3ccc(OCCO)cc3)[C@]3(C(=O)Nc4ccc(C#CC5=CCCCC5)cc43)[C@@H](C(=O)O)[C@H]12	0.44	0.681	-0.0158	0.506	1.48	1.59	1.12	0.82 (inactive)	0.492	0.0274	1.5	1.73 (inactive)	1.22 (inactive)	-0.188 (inactive)	1.96	0.112 (inactive)	0.0919	0.107	0.793	0.0061
